LEDGF integ inh: blocks HIV-1 LEDGF/p75-dependent DNA integration | TR-FRET IN-LEDGF/p75 DNA integration, Eu/Cy5 | inhibition, % at 3.7 µM | 0.64% of 370,000 active;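 active = inhibition above the screen-wide mean plus 3 SD, cut at about 13% in these data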;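 also: signal is the Cy5 over europium emission ratio at 671 and 618 nm; 0% = plate median of compound wells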
KLK7 zymogen act: activators of human kallikrein-7 zymogen. purified proKLK7, EDANS-DABCYL substrate fluorescence; 100% is mature enzyme control, 0% vehicle. activation, % at 7 µM. P49862. AID 652039. 0.9% of 370,000 active;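 active = activation above the mean of all tested compounds plus 3 SD, computed per campaign excluding outliers beyond control limits, cut at about 13% in these data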
UHRF1 binding: blocks human UHRF1 binding to methylated DNA | Q96T88 | UHRF1 binding to methylated oligo, TR-FRET | inhibition, % at 4.4 µM | 0.75% of 370,000 active; in the data active = inhibition above about 21%;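 also: UHRF1 SRA domain binding a hemimethylated CpG hairpin DNA probe; 0% = median of test compound wells and 100% = reference inhibitor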
MBD2 DNA inh: inhibitors of human MBD2 binding to methylated oligonucleotide | Q9UBB5 | TR-FRET | inhibition, % at 4.4 µM | 0.31% of 370,000 active | AID 686964; in the data active = inhibition above about 13%
Neddylation inh: blocks human cullin neddylation | calls only at 25 µM | AID 651699 | TR-FRET cullin neddylation, biochemical | 0.58% of 360,000 active; in the data active = inhibition above about 36%
Target sequence (P61081 whole entry, looked up): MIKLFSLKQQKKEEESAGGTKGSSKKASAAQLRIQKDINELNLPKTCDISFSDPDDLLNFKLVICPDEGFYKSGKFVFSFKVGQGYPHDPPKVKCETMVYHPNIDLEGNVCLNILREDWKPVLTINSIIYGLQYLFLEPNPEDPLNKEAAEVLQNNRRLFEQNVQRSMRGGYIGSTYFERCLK
Target sequence (Q13564 whole entry, looked up): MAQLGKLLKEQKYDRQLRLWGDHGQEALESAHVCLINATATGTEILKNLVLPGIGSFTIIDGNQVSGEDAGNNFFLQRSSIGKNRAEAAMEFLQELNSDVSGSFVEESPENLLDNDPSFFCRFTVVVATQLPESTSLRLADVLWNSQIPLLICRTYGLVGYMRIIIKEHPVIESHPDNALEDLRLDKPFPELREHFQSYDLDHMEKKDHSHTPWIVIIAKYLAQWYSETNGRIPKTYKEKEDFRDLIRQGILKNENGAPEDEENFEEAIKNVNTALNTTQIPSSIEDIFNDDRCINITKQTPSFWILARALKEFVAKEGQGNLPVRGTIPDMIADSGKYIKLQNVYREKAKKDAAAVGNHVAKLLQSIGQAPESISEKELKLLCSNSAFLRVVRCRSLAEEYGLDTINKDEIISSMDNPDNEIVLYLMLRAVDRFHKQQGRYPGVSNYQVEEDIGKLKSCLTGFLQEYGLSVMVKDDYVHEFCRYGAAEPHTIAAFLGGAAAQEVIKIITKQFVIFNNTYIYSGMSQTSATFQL
Rin1 Abl inh: blocks binding of human Rin1 to Abl; inhibition, % at 7.35 µM; TR-FRET Rin1/Abl binding, biochemical; AID 588664; 0.4% of 360,000 active; P00519+Q13671; in the data active = inhibition above about 5%, passing the limit was not always enough
Rin1 Abl conf: confirmation of inhibitors of human Rin1-Abl interaction; TR-FRET Rin1-Abl binding, purified proteins; inhibition, % at 7.35 µM; shares compounds with Rin1 Abl inh; 49% of 1,300 active
GFP quencher: GFP fluorescence interference artifact. shares compounds with Rin1 Abl inh. inhibitors/quenchers counterscreen. inhibition, % at 6.75 µM. 8.5% of 1,300 active. AID 602125;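 also: ABL1-eGFP fusion protein alone without its partner RIN1-SBP; 0% = protein with vehicle and 100% = wells lacking protein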
GFP quench DR: quenches GFP in dose response, Rin1-Abl counter-screen; shares compounds with Rin1 Abl inh; GFP fluorescence interference/quenching counterscreen; IC50, µM; 230 tested, under 10 active; AID 602182; call rule not given here;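 also: ABL1-eGFP fusion protein alone without its RIN1 binding partner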
Active calls of the source: *; i = inactive; · = no result shown. A selection: hits, their analogues and other compounds. The true share with any hit is near 3.1%. Rule as the data show it, unless noted: active = inhibition above about 6.5%; inactive = the rest.

SMILES | LEDGF integ inh | KLK7 zymogen act | UHRF1 binding | MBD2 DNA inh | Neddylation inh | Rin1 Abl inh | Rin1 Abl conf | GFP quencher | others
Nc1nc(SCC(=O)N2N=C3/C(=C\c4ccco4)CCCC3C2c2ccco2)n[nH]1 (stereo not drawn) | 2 | 0 | -1 | -6 | i | -3 | · | ·
NC(=O)c1cccc(-c2coc3c(C(=O)NCc4ccccc4)cccc23)c1 | -4 | 0 | -1 | 2 | i | 1 | · | ·
CCCS(=O)(=O)NC(=O)C1(C)CCCN(C(=O)c2ccc(F)c(Cl)c2)C1 (stereo not drawn) | 0 | 0 | 2 | 2 | i | 17* | -2 | -2
COc1cc(C(=O)Nc2nnc(CC(C)C)s2)c([N+](=O)[O-])cc1OC | 3 | 0 | -4 | -1 | i | 2 | · | ·
O=C(Nc1ccc(-c2cn3ccccc3n2)cc1)c1ccc(Cl)cc1 | 1 | -1 | -1 | 1 | i | -3 | · | ·
Cc1ccc(NC(=O)COC(=O)Cc2c[nH]c3ccccc23)cc1F | -3 | 0 | -4 | -2 | i | 10* | -2 | 2
CC(C)(C)NC(=O)C(c1ccncc1)N(C(=O)C1CSC(=O)C1)c1ccccc1 (stereo not drawn) | -2 | 0 | -2 | -2 | i | 1 | · | ·
COc1cc2c(cc1OC)C1c3ccc(OC)c(OC)c3OCC1(O)C2 (stereo not drawn) | 1 | 0 | 1 | -3 | i | 1 | · | ·
COc1cc2cccc(OC)c(=O)c2c(O)c1OC | -8 | 0 | -6 | -9 | i | -4 | · | ·
CCN(CC#CCC(O)(c1ccccc1)c1ccccc1)C(C)C | -4 | 0 | 3 | -1 | i | 1 | · | ·
CC(C)NC(=O)NC(=O)COC(=O)/C=C/c1ccccc1[N+](=O)[O-] | 1 | -1 | -1 | -5 | i | 0 | · | ·
CCOC(=O)C1=C(C)NC2=C(C(=O)CCC2)C1c1cccnc1 (stereo not drawn) | -5 | 11 | 6 | -3 | · | 11* | -3 | 1
OC[C@@H]1CN(Cc2ccc(Cl)cc2)C[C@H](n2cnc3c(NC4CCC4)ncnc32)O1 | -1 | 0 | 0 | -2 | i | 12* | 9.4* | -1
O=C(CN1CCc2onc(-c3ccc(-n4cc(-c5ccccc5)nn4)cc3)c2C1=O)N1CCOCC1 | -4 | 0 | 0 | 3 | · | · | · | ·
COc1ccc2c3c(cccc13)C(=O)CC2 | 0 | 11 | -29 | -9 | i | 12* | -3 | -12
Cc1onc(-c2c(F)cccc2Cl)c1C(=O)N1CCN(c2ncccn2)CC1 | 2 | 0 | 3 | 2 | i | 3 | · | ·
O=C1CN(C(=O)COc2ccccc2)CCN1 | 3 | 0 | 0 | 4 | i | 8.5* | 0 | -1
C[C@@H]1CCCCO[C@@H](CN(C)S(=O)(=O)c2cccs2)[C@@H](C)CN([C@H](C)CO)C(=O)c2cc(NS(=O)(=O)c3ccccc3)ccc2O1 | -4 | 0 | 1 | -1 | i | 69* | 67* | -1 | GFP quench DR=>68
Cc1sc2ncn(CC(=O)NCC(=O)N3CCN(c4ccccc4F)CC3)c(=O)c2c1C | 3 | 0 | -2 | -5 | i | 26* | 0 | -6
CCc1ccc(C(=O)Cc2cc3cccc(OC)c3oc2=O)cc1 | 0 | 1 | 3 | -7 | i | 8.5* | 1 | 0
CC[C@]12c3[nH]c4ccc(OC)cc4c3CCN1C(=O)C(CC(=O)NCC13CC4CC(CC(C4)C1)C3)C[C@@H]2C(=O)N1CCN(C(=O)C2CC2)CC1 (stereo partly drawn) | 2 | 0 | 2 | -7 | i | 19* | 24* | 1 | GFP quench DR=>68
CC(=O)c1cccc(-c2ccnc3c2CC(C(=O)NCc2ccc(N4CCN(C)CC4)cc2)O3)c1 (stereo not drawn) | 1 | 1 | 3 | 0 | i | 25* | 18* | -1 | GFP quench DR=>68
CCOC(=O)CCCCC(=O)c1[nH]c(=O)[nH]c1CSc1nc2ccccc2[nH]1 | 7 | -1 | -1 | -2 | i | 84* | 88* | 0 | GFP quench DR=>68
Cc1ccsc1CNC(=O)c1c(-c2ccccc2)noc1C | 5 | 0 | -1 | -7 | i | -2 | · | ·
C#CCOc1ccc(/C=C2/C(=O)N(c3cccc(C(=O)O)c3)N=C2C)cc1OC | -1 | -1 | 7 | -3 | i | 16* | 2 | 0
SMILES | LEDGF integ inh | KLK7 zymogen act | UHRF1 binding | MBD2 DNA inh | Neddylation inh | Rin1 Abl inh | Rin1 Abl conf | GFP quencher | others
O=C(Nc1ccn(CCCN2CCN(c3ncccn3)CC2)c(=O)n1)OCc1ccccc1 | 0 | 0 | -2 | 6 | i | 8.5* | 11* | -1
COc1ccc(CCNC(=O)C2=CC=CN3CCS(=O)(=O)N=C23)cc1 | -1 | 0 | -1 | 0 | i | -3 | · | ·
O=C(CN1CCN(C2CCCCC2)CC1)c1c[nH]c2ccccc12 | 3 | 0 | 2 | -1 | i | 0 | · | ·
CC(=O)N1CCc2cc([N+](=O)[O-])ccc21 | -3 | 0 | -5 | -5 | i | 0 | · | ·
CCN1CCN(C(=O)CN2C(=O)COc3ccc(C)cc32)CC1 | -5 | -1 | 0 | 3 | i | 4 | · | ·
Cn1c(=O)c2c(nc(CN3CCN(C(=O)c4ccco4)CC3)n2Cc2cccc(Cl)c2)n(C)c1=O | 3 | 1 | 4 | 5 | i | 7.1* | -2 | 1
O=C(C1CCN(c2nnc(N3CCCC3=O)s2)CC1)N1CCN(Cc2ccc3c(c2)OCO3)CC1 | 0 | 0 | 0 | -7 | i | 10* | 5 | -1
Cc1ccc(C(=O)Nc2nc(-c3ccccn3)cs2)o1 | 4 | 0 | -4 | 0 | i | -2 | · | ·
CC(C)(C)c1ccc(-c2nnc(SCC(=O)Nc3ccc4c(c3)OCCO4)n2-c2ccc(Cl)cc2)cc1 | -1 | 0 | -3 | 2 | · | · | · | ·
CC1CC(C)CN(C(=O)CSc2nnc(N)s2)C1 (stereo not drawn) | -3 | 0 | 2 | 2 | i | 0 | · | ·
C[C@@H]1O[C@@H](O[C@H]2[C@H](O)[C@@H](O)[C@H](Oc3c(-c4ccc(O)c(O)c4)oc4cc(O)cc(O)c4c3=O)O[C@@H]2CO)[C@H](O)[C@H](O)[C@H]1O | 7 | 0 | 8 | 2 | i | 11* | 11* | 3
CC(=O)N1C[C@@H](CO)[C@@H](N(C)C(=O)C2CCCCC2)C[C@H]1c1ccccc1 | -8 | 0 | 4 | 6 | i | 3 | · | ·
O=S(=O)(c1cccc(-n2cnnn2)c1)N1CCOCC1 | 1 | 0 | 0 | 1 | i | 8.9* | 0 | -3
CC[C@]12c3[nH]c4ccc(Cl)cc4c3CCN1C(=O)[C@@H](CC(=O)NCCCN(C)C)C[C@@H]2C(=O)N1CCN(C(=O)c2ccco2)CC1 | -1 | 1 | -1 | -3 | i | 22* | 22* | -1 | GFP quench DR=>68
Cc1nc2sc(C(c3ccco3)N3CCN(c4ccccc4F)CC3)c(O)n2n1 (stereo not drawn) | 1 | 0 | -4 | -4 | i | 0 | · | ·
